Source: PubChem BioAssay (NCI)
This is part of a sample that, as a whole, favours compounds with a hit. Of some 83,000 tested, about 20% had one in any assay.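 Plates (96-well) were seeded with cells, treated with compound at one concentration, and incubated for 48 hours before percent growth was determined.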 Calls of active or inactive are those of the source. How the source made its calls: active means growth percent below 10; inactive means the rest.

The compounds below were run on NCI-H322M lung (assay: NCI-60 one-dose screen, 48 h (100 = growth as untreated, 0 = no growth, -100 = all killed)). Settings: 10 µM unless noted.
`O=C1C=Cc2ncccc2C1=O` was tested, and the growth was 97.7% (inactive).
In the case of `COc1cc2c(cc1OC)C(=O)/C(=C/c1cc(-c3ccc4c(c3)OCO4)n[nH]1)C2`, the growth is reported as -5.69% (active).
For `CCN(CC)CCCCCCNc1ccnc2cc(Cl)ccc12`, the growth was 96.2% (inactive).
In the case of `COC(c1ccccc1)(c1ccccc1)c1ccccc1`, the growth is reported as 102% (inactive).
With `CC(CNc1nc(Nc2ccc(Cl)c(Cl)c2)nc(C(Cl)(Cl)Cl)n1)N(C)C` (stereo unspecified) the growth was 27.6% (inactive).
In the case of `COc1cccc2c1C(=O)c1c(O)c3c(c(O)c1C2=O)C[C@@](O)(C(=O)CO)C[C@@H]3OC1C[C@H](N)[C@H](O)[C@H](C)O1` (stereo partly specified), the growth is reported as -2.94% (active).
`NC(=O)[C@@H]1CC2CCC1C2` (stereo partly specified) was tested, and the growth was 110% (inactive).
With `COc1cc2[nH]c(C(=O)c3cc(OC)c(OC)c(OC)c3)c(N)c2cc1C#CCO` the growth was 43.6% (inactive).
With `CN(C)c1ccc(N=C2C=CC(=O)C=C2)cc1` the growth was 75% (inactive).
`COc1ccc(C(=O)c2cc(OC)c(OC)c(OC)c2)cc1/C=C/C(=O)c1cc(OC)c(OC)c(OC)c1` was tested, and the growth was 91.2% (inactive).
For `Nc1c(C(=O)Nc2cccc(Br)c2)sc2nc3c(cc12)C(=O)CCC3`, the growth was 64.7% (inactive).
For `O=C1NC(=Nc2ccc(S(=O)(=O)Nc3nccs3)cc2)S/C1=C\c1coc2ccccc2c1=O`, the growth was 101% (inactive).
In the case of `COc1ccc(C(=O)/C=C/c2cc(-c3cc(OC)c(OC)c(OC)c3)n[nH]2)cc1OC`, the growth is reported as -42.4% (active).
For `COc1cc2[nH]c(C(=O)c3cc(OC)c(OC)c(OC)c3)c(N)c2cc1C#CC1CC1`, the growth was 52.7% (inactive).
With `O=C(NC1=CC(=O)c2ccccc2C1=O)c1ccccc1` the growth was 57.9% (inactive).
In the case of `COC(=O)c1cc(=O)nc(N/N=C/c2ccc(C)cc2)s1`, the growth is reported as 108% (inactive).
In the case of `COc1cc(C(=O)/C=C/c2cc(-c3ccc4c(c3)OCO4)n[nH]2)cc(OC)c1OC`, the growth is reported as 19.3% (inactive).
With `O=C(/C=C\c1ccc2c(c1)OCO2)/C=C/c1ccc2c(c1)OCO2` the growth was 99.2% (inactive).
In the case of `COc1cc(-c2cc(-c3nc4cc(Cl)c(Cl)cc4[nH]3)[nH]n2)cc(OC)c1OC`, the growth is reported as 92.3% (inactive).
In the case of `COC1=C(Br)C(=O)C(OC)=C(Br)C1=O`, the growth is reported as 98.1% (inactive).
`COc1ccc2c(c1)C/C(=C\c1cc(-c3ccc4c(c3)OCO4)n[nH]1)C2=O` was tested, and the growth was 113% (inactive).
In the case of `CC(C)(C)c1ccc(OP(=S)(N/N=C/c2ccccc2O)Oc2ccc(C(C)(C)C)cc2)cc1`, the growth is reported as 76.3% (inactive).
For `OCC12CCCC(CO)(COC1)C2O` (stereo unspecified), the growth was 115% (inactive).
With `COc1ccc(-c2cc(/C=C/C(=O)c3ccc(N)cc3)[nH]n2)cc1` the growth was 12.4% (inactive).
For `O=c1c(CNc2ccc(S(=O)(=O)Nc3ncccn3)cc2)coc2ccccc12`, the growth was 97.1% (inactive).
With `NC(Cc1ccc(O)cc1)C(=O)N/N=C/c1ccccc1O` (stereo unspecified) the growth was 94% (inactive).
`COc1ccc2c(c1)C/C(=C\c1cc(-c3cc(OC)c(OC)c(OC)c3)n[nH]1)C2=O` was tested, and the growth was 93.9% (inactive).
With `O=c1c(CNc2ccc(S(=O)(=O)Nc3nccs3)cc2)coc2ccccc12` the growth was 87.6% (inactive).
For `Nc1c(C(=O)Nc2cccc(Cl)c2)sc2ncc(Cl)cc12`, the growth was 64.7% (inactive).
In the case of `CCN(CC)CCCCCNc1cc(OC(=O)c2ccccc2)cc2cccnc12`, the growth is reported as 102% (inactive).
For `Fc1ccc2nc(-c3cc(-c4ccc5c(c4)OCO5)n[nH]3)[nH]c2c1`, the growth was 64.9% (inactive).
In the case of `C#Cc1cc2c(N)c(C(=O)c3cc(OC)c(OC)c(OC)c3)[nH]c2cc1OC`, the growth is reported as 43.2% (inactive).
`Cc1cc(Cl)c2c(N(C)C)cccc2n1` was tested, and the growth was 89.9% (inactive).
With `COc1ccc(/C=C2\N=C(c3ccccc3)N(c3cc(OC)c(OC)cc3C(=O)N3N=C(C)CC3=O)C2=O)cc1` the growth was 118% (inactive).
`COc1ccc2nc(-c3c(-c4ccccc4)nc4ncccn34)[nH]c2c1` was tested, and the growth was 105% (inactive).
In the case of `O=C1C=C(C(O)c2ccc(O)cc2)C(=O)c2ccccc21` (stereo unspecified), the growth is reported as 95.2% (inactive).
With `Cc1ccc(-c2nc3ccc(Cl)cc3c(=O)n2N2C(=O)CSC2c2ccccc2Cl)cc1` (stereo unspecified) the growth was 86.7% (inactive).
`NS(=O)(=O)c1ccc(CCNC(=O)/C=C/c2ccc(Cl)cc2)cc1` was tested, and the growth was 107% (inactive).

Each compound was assayed on HOP-62 NSCLC in the same assay as above. Settings: 10 µM unless noted.
In the case of `O=C1C=Cc2ncccc2C1=O`, the growth is reported as 99.7% (inactive).
For `COc1cc2c(cc1OC)C(=O)/C(=C/c1cc(-c3ccc4c(c3)OCO4)n[nH]1)C2`, the growth was -52.5% (active).
`CCN(CC)CCCCCCNc1ccnc2cc(Cl)ccc12` was tested, and the growth was 82.6% (inactive).
For `COC(c1ccccc1)(c1ccccc1)c1ccccc1`, the growth was 106% (inactive).
In the case of `CC(CNc1nc(Nc2ccc(Cl)c(Cl)c2)nc(C(Cl)(Cl)Cl)n1)N(C)C` (stereo unspecified), the growth is reported as -68.4% (active).
With `COc1cccc2c1C(=O)c1c(O)c3c(c(O)c1C2=O)C[C@@](O)(C(=O)CO)C[C@@H]3OC1C[C@H](N)[C@H](O)[C@H](C)O1` (stereo partly specified) the growth was -29.2% (active).
For `NC(=O)[C@@H]1CC2CCC1C2` (stereo partly specified), the growth was 103% (inactive).
With `COc1cc2[nH]c(C(=O)c3cc(OC)c(OC)c(OC)c3)c(N)c2cc1C#CCO` the growth was 28.3% (inactive).
With `CN(C)c1ccc(N=C2C=CC(=O)C=C2)cc1` the growth was 107% (inactive).
With `COc1ccc(C(=O)c2cc(OC)c(OC)c(OC)c2)cc1/C=C/C(=O)c1cc(OC)c(OC)c(OC)c1` the growth was 117% (inactive).
In the case of `Nc1c(C(=O)Nc2cccc(Br)c2)sc2nc3c(cc12)C(=O)CCC3`, the growth is reported as 40.4% (inactive).
With `O=C1NC(=Nc2ccc(S(=O)(=O)Nc3nccs3)cc2)S/C1=C\c1coc2ccccc2c1=O` the growth was 99.5% (inactive).
For `COc1ccc(C(=O)/C=C/c2cc(-c3cc(OC)c(OC)c(OC)c3)n[nH]2)cc1OC`, the growth was -56.6% (active).
In the case of `COc1cc2[nH]c(C(=O)c3cc(OC)c(OC)c(OC)c3)c(N)c2cc1C#CC1CC1`, the growth is reported as 42.1% (inactive).
In the case of `O=C(NC1=CC(=O)c2ccccc2C1=O)c1ccccc1`, the growth is reported as 49.7% (inactive).
For `COC(=O)c1cc(=O)nc(N/N=C/c2ccc(C)cc2)s1`, the growth was 98.6% (inactive).
`COc1cc(C(=O)/C=C/c2cc(-c3ccc4c(c3)OCO4)n[nH]2)cc(OC)c1OC` was tested, and the growth was -22.7% (active).
In the case of `O=C(/C=C\c1ccc2c(c1)OCO2)/C=C/c1ccc2c(c1)OCO2`, the growth is reported as 91.4% (inactive).
With `COc1cc(-c2cc(-c3nc4cc(Cl)c(Cl)cc4[nH]3)[nH]n2)cc(OC)c1OC` the growth was 80.6% (inactive).
With `COC1=C(Br)C(=O)C(OC)=C(Br)C1=O` the growth was 111% (inactive).
With `COc1ccc2c(c1)C/C(=C\c1cc(-c3ccc4c(c3)OCO4)n[nH]1)C2=O` the growth was 102% (inactive).
For `CC(C)(C)c1ccc(OP(=S)(N/N=C/c2ccccc2O)Oc2ccc(C(C)(C)C)cc2)cc1`, the growth was 91.7% (inactive).
For `OCC12CCCC(CO)(COC1)C2O` (stereo unspecified), the growth was 106% (inactive).
For `COc1ccc(-c2cc(/C=C/C(=O)c3ccc(N)cc3)[nH]n2)cc1`, the growth was 15.4% (inactive).
With `O=c1c(CNc2ccc(S(=O)(=O)Nc3ncccn3)cc2)coc2ccccc12` the growth was 93% (inactive).
For `NC(Cc1ccc(O)cc1)C(=O)N/N=C/c1ccccc1O` (stereo unspecified), the growth was 105% (inactive).
In the case of `COc1ccc2c(c1)C/C(=C\c1cc(-c3cc(OC)c(OC)c(OC)c3)n[nH]1)C2=O`, the growth is reported as 103% (inactive).
In the case of `O=c1c(CNc2ccc(S(=O)(=O)Nc3nccs3)cc2)coc2ccccc12`, the growth is reported as 98.7% (inactive).
In the case of `Nc1c(C(=O)Nc2cccc(Cl)c2)sc2ncc(Cl)cc12`, the growth is reported as 73% (inactive).
With `CCN(CC)CCCCCNc1cc(OC(=O)c2ccccc2)cc2cccnc12` the growth was 98.7% (inactive).
For `Fc1ccc2nc(-c3cc(-c4ccc5c(c4)OCO5)n[nH]3)[nH]c2c1`, the growth was 75.5% (inactive).
For `C#Cc1cc2c(N)c(C(=O)c3cc(OC)c(OC)c(OC)c3)[nH]c2cc1OC`, the growth was 24.4% (inactive).
For `Cc1cc(Cl)c2c(N(C)C)cccc2n1`, the growth was 102% (inactive).
`COc1ccc(/C=C2\N=C(c3ccccc3)N(c3cc(OC)c(OC)cc3C(=O)N3N=C(C)CC3=O)C2=O)cc1` was tested, and the growth was 97% (inactive).
`COc1ccc2nc(-c3c(-c4ccccc4)nc4ncccn34)[nH]c2c1` was tested, and the growth was 108% (inactive).
In the case of `O=C1C=C(C(O)c2ccc(O)cc2)C(=O)c2ccccc21` (stereo unspecified), the growth is reported as 116% (inactive).
In the case of `Cc1ccc(-c2nc3ccc(Cl)cc3c(=O)n2N2C(=O)CSC2c2ccccc2Cl)cc1` (stereo unspecified), the growth is reported as 2.48% (active).
`NS(=O)(=O)c1ccc(CCNC(=O)/C=C/c2ccc(Cl)cc2)cc1` was tested, and the growth was 97.5% (inactive).
